HepG2 tox: HepG2 cytotoxicity, counter-screen for TGF-b inhibitors; hit rate 0.76% among 410,000; Potency, µM (series often up to 46.1 µM), for the others: at the highest dose activity change, negative = cytotoxicity, most hits filed as cytotoxic; HepG2 CAGA-GFP viability, ATP luminescence, 18 h; note: potency is the fitted concentration of half-maximal effect
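CellTiter-Glo luminescence gave cytotoxicity after 18 hours at 37 degrees C. The cells were HepG2 CAGA-GFP in 1% FBS DMEM, stimulated with 500 pg/mL TGF-beta after compound addition. %Activity was normalised to no-cell wells (complete cell-killing) and DMSO (no toxicity), and curves were fitted and classified.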
TGFb inhibitor: blocks TGF-b signaling. Potency, µM (series often up to 46.1 µM), without a hit: at the highest dose activity, negative = inhibition, most hits filed as inhibitors. HepG2 CAGA-GFP TGF-b/SMAD3 reporter, GFP fluorescence, 18 h; TGF-beta stimulated, 500 pg/mL final. hit rate 1.2% among 410,000; note: potency is the fitted concentration of half-maximal effect; % is set by controls: 0 for no effect and ±100 for the full control effect; nearly all actives have a fitted effect of over 65% in size
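First, reporter cells (HEPG2 CAGA-GFP) rested 2 h at 37 degrees C. Next, compounds were pinned in and TGF-beta added to 500 pg/mL final. After 18 h, GFP was imaged per cell and summed per well.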
HT1080NT lethal: kills 2HG-producing HT-1080-NT fibrosarcoma cells; HT-1080-NT fibrosarcoma viability, CellTiter-Glo ATP luminescence, 48 h; Potency, µM (titrated, usually from 46.1 µM), inactives show at the highest dose activity, negative = less viability, most hits filed as cytotoxic; hit rate 1.6% among 360,000; AID 686970;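 note: NT is the 2HG producing partner of a matched IDH1 knockdown line; potency is the fitted concentration of half-maximal effect; 0% = DMSO-treated cells and -100% = media-only wells without cells; nearly all actives have a fitted effect of over 55% in size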
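Luminescent CellTiter-Glo readout after 48 hours of compound exposure at 37 degrees C defined viability of HT-1080-NT cells. Activity was normalized to DMSO wells and cell-free media wells; concentration-response curves were fitted and assigned curve classes.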
IL1B secr inh: blocks inflammasome-driven IL-1 beta release. THP-1 LPS/ATP IL-1B secretion, AlphaLISA, 16 h; stronger effect = lower value. activity change, % at 57.5 µM. hit rate 4.7% among 360,000. AID 743279; in the data active = activity change below about -50%; inconclusive = mostly about -30% to -49%; note: % is set by controls: 0 for no effect and ±100 for the full control effect
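Secreted IL-1B measured by AlphaLISA bead assay after 16 h compound exposure of THP-1 cells; compounds (final up to 57.5 uM) added 1 h before LPS (250 ng/mL) and ATP (1.25 mM) stimulation; lower signal means less secretion.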
Giardia kill: kills Giardia lamblia. Giardia lamblia trophozoite viability. activity change, % at 7.66 µM, hits read low. hit rate 0.15% among 340,000. AID 540267; in the data active = activity change below about -80%; inconclusive = between about -30% and that limit;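 note: parasites exposed to compound for two days anaerobically before the ATP read; % is set by controls: 0 for no effect and ±100 for the full control effect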
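Luminescent ATP signal served as the viability read-out, measured 15-30 min after adding ATP detection reagent to trophozoites that had been incubated with compounds for 48 hrs at 37 deg C anaerobically at 100 cells/well.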
HT1080 IDH1KD tx: HT-1080 IDH1 knockdown cell toxicity (counter line). AID 686971. Potency, µM (top dose mostly 46.1 µM), inactives show top-dose activity, negative = toxicity, hits mostly cytotoxic. hit rate 2% among 360,000. HT-1080 IDH1 knockdown viability, ATP luminescence, 48 h;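 note: potency is the fitted concentration of half-maximal effect; 0% = DMSO wells and -100% = cell-free medium wells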
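Luminescent ATP read-out (CellTiter-Glo, 10 min at room temperature) after 48 h compound exposure at 37 °C gave viability of IDH1-knockdown HT-1080 cells. Activity was normalised to DMSO and cell-free wells, then fitted as concentration-response curves.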
* = called active by the depositor; [ ] = dose if it differs, or a comment. This is a sample that favours compounds with a hit; in the whole collection about 6.5% have one here. Unless noted, calls come from the whole dose curve; as a rule, active = well fitted curve in the direction sought with a large enough effect; inconclusive = small, poorly fitted or top-dose-only effect, or another doubt; inactive = no such curve, though single readings can be large; an effect the other way counts as inactive or inconclusive.

`COc1cccc(CNc2ccccc2O)c1OCc1ccccc1F` gave HepG2 tox -1%, TGFb inhibitor -16%, HT1080NT lethal -18%, IL1B secr inh -92*, Giardia kill -4 and HT1080 IDH1KD tx -19%.
CN1C=CC=C/C1=C1\SC(=S)N(CC(=O)O)C1=O was read as HepG2 tox 1%, TGFb inhibitor 9%, HT1080NT lethal 22%, IL1B secr inh 12, Giardia kill 0 and HT1080 IDH1KD tx 21%.
For Cc1ccc(-c2csc(N/N=C/c3ccco3)n2)cc1 the results were HepG2 tox -30%, TGFb inhibitor -28%, HT1080NT lethal -7%, IL1B secr inh -6, Giardia kill -12 and HT1080 IDH1KD tx -21%.
`NC(=O)c1ccc(NC(=O)COC(=O)c2ccc(Br)c(S(=O)(=O)N3CCOCC3)c2)cc1` gave HepG2 tox 3%, TGFb inhibitor -2%, HT1080NT lethal -6%, IL1B secr inh -60*, Giardia kill 19 and HT1080 IDH1KD tx 1%.
COc1ccc(N/N=C/c2c(C(=O)O)ccc3ccccc23)cc1 was read as HepG2 tox -28%, TGFb inhibitor 2.2µM*, HT1080NT lethal inconclusive, IL1B secr inh 173, Giardia kill 22 and HT1080 IDH1KD tx inconclusive.
`Cc1c([N+](=O)[O-])cnc(Sc2ccccc2)c1[N+](=O)[O-]` gave HepG2 tox 20µM*, TGFb inhibitor 13µM*, HT1080NT lethal inconclusive, IL1B secr inh -16, Giardia kill -6 and HT1080 IDH1KD tx inconclusive.
`Cc1cccc(N(C(=O)CCC(=O)Nc2ccccn2)C(C(=O)NC(C)C)c2ccc(F)cc2)c1` (stereo unspecified) gave HepG2 tox -1%, TGFb inhibitor 2%, HT1080NT lethal 13%, IL1B secr inh -3, Giardia kill -2 and HT1080 IDH1KD tx 3%.
For CCN(CC)S(=O)(=O)c1ccc(Cl)c(NC(=O)COC(=O)C2CCCCC2)c1 the results were HepG2 tox 1%, TGFb inhibitor 7%, HT1080NT lethal -4%[9.24 µM], IL1B secr inh 5, Giardia kill -12 and HT1080 IDH1KD tx 4%.
`O=C(CSc1nnc(CNc2ccccc2)o1)c1ccc2c(c1)OCCO2` gave HepG2 tox -15%, TGFb inhibitor 0%, HT1080NT lethal -23%, IL1B secr inh -68*, Giardia kill -1 and HT1080 IDH1KD tx -4%[9.24 µM].
For COc1ccc(/C=C2\CCOC2=O)cc1 the results were HepG2 tox -3%, TGFb inhibitor 12%, HT1080NT lethal -1%, IL1B secr inh -9, Giardia kill -1 and HT1080 IDH1KD tx 3%.
For Clc1cccc(N2CCN(CCCN3CCN(c4ccccc4)CC3)CC2)c1 the results were HepG2 tox -19%, TGFb inhibitor 0%, HT1080NT lethal -26%, IL1B secr inh -53*, Giardia kill 4 and HT1080 IDH1KD tx inconclusive.
Screening O=C(NCCSc1ccccc1)c1ccc(Br)cc1 returned HepG2 tox -9%, TGFb inhibitor -8%, HT1080NT lethal 14%, IL1B secr inh -6, Giardia kill -8 and HT1080 IDH1KD tx 26%.
CCN(Cc1ccccc1)Cc1c(O)ccc2c(=O)c(-c3ccccc3)c(C(F)(F)F)oc12 was read as HepG2 tox -22% and TGFb inhibitor inconclusive.
CN(C)c1ccc(/C=C/C(=O)c2ccc3c(c2)OCO3)cc1 was read as HepG2 tox -8%, TGFb inhibitor 22%, HT1080NT lethal inconclusive, IL1B secr inh -92*, Giardia kill -27 and HT1080 IDH1KD tx -14%.
O=C1c2cccc3c(N4CCCCC4)ccc(c23)C(=O)N1c1cccc(O)c1 was read as HepG2 tox -30%, TGFb inhibitor 48%, HT1080NT lethal -28%, IL1B secr inh -68*, Giardia kill -1 and HT1080 IDH1KD tx inconclusive.

Screening data (PubChem)
